High-throughput results (PubChem BioAssay)
Rows were chosen to be rich in hits. Some 0.5% of all compounds tested hit in one or more screens of this group.
Tat transport = E. coli Tat transport inhibition. inhibition, % at 10 µM. 0.036% of 340,000 active. E. coli MC4100 TorA-mCherry Tat export, fluorescence;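 active means mean replicate inhibition at least 50% and at least half of replicates individually reaching 50%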;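 further: exported cargo escapes ClpAP degradation while cytoplasmic cargo is degraded and loses fluorescence; 0% = median of neutral control wells and 100% = median of NaSCN control wells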
E coli growth-1 = counter-screen for AddAB inhibitors: E. coli growth inhibition. E. coli V3065 growth, OD600 absorbance, 18 h. inhibition, % at 11.9 µM. 0.27% of 330,000 active;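 active means inhibition above the campaign's mean inhibition across all tested compounds plus 3 SD, cut at about 9.9% in these data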;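 further: uninfected addAB+ strain grown without phage in ampicillin broth; 0% = DMSO wells and 100% = ciprofloxacin 0.95 µg/ml wells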
phage Ecoli inh = E. coli growth loss with phage present; growth absorbance; 0.26% of 360,000 active; inhibition, % at 11.9 µM; AID 651602; in the data active means inhibition above about 11%
AddAB inh = less growth of phage-infected E. coli with AddAB; E. coli expressing H. pylori AddAB, absorbance growth; inhibition, % at 11.9 µM; 0.29% of 330,000 active; AID 435030; in the data active means inhibition above about 12%;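 further: 0% = vehicle wells of infected cells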
E coli growth-2 = inhibitors of Escherichia coli growth; 0.21% of 330,000 active; OD600, 23 h; stronger effect = lower value; OD600 absorbance (concentration not given with the values); AID 1053175;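 active means OD600 absorbance below the run mean of sample wells minus 3.6 SD, in any replicate, cut at about 0.56 in these data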
AddAB conf = growth loss of T4-infected E. coli expressing H. pylori AddAB, confirmed; AID 488942; 64% of 880 active; inhibition, % at 11.9 µM; shares compounds with AddAB inh; E. coli V3065 expressing H. pylori AddAB, T4 phage, OD; T4 phage with gene 2 nonsense mutations;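 active means mean inhibition above a set limit taken from the earlier primary screen, cut at about 13% in these data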;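 further: higher means less bacterial growth since AddAB block lets phage replicate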
RecBCD counter = reduces growth of phage-infected RecBCD+ E. coli, AddAB inhibitor counter-screen | 73% of 880 active | shares compounds with AddAB inh | AID 488955 | inhibition, % at 11.9 µM | E. coli V66 + mutant T4 phage, OD growth;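 active means mean inhibition above the mean of solvent-only control wells plus 3 SD, cut at about 4% in these data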;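 further: optical density read after an 18 h incubation at 37 °C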
bact viab count = reduces bacterial viability, AddAB inhibitor counter-screen. shares compounds with AddAB inh. absorbance (AddAB counterscreen). inhibition, % at 11.9 µM. 35% of 880 active; in the data active means inhibition above about 25%
Numbers without * were called inactive.

What do the screens show for `COc1ccc2[nH]c3c(c2c1)CCNC3c1ccc([N+](=O)[O-])o1` (stereo not drawn)?
Tat transport: 5; E coli growth-1: 10*; phage Ecoli inh: 4; AddAB inh: 41*; AddAB conf: 14*; RecBCD counter: 3; bact viab count: 1

How did CC(C)N1C(=O)C2C(c3ccccc3O)NC(C)(C(=O)O)C2C1=O (stereo not drawn) do in these assays?
Tat transport: 13; E coli growth-1: 3; phage Ecoli inh: 1; AddAB inh: 15*; E coli growth-2: 0.74; AddAB conf: 0; RecBCD counter: 1; bact viab count: -2

Results for Cc1cc2ncn(N=Cc3cccnc3)c2cc1C ?
E coli growth-2: 0.71

What do the screens show for `O=C(CC1CCCC1)NNC(=O)c1ccccc1O`?
phage Ecoli inh: 0

Results for O=C(Oc1c(Cl)cc(Cl)c2cccnc12)c1cccc([N+](=O)[O-])c1 ?
Tat transport: 2; E coli growth-1: 28*; AddAB inh: 30*; E coli growth-2: 0.071*; AddAB conf: 62*; RecBCD counter: 59*; bact viab count: 58*

How did O=C(CSc1ccc(-c2ccccn2)nn1)Nc1ccc(F)c(F)c1 do in these assays?
Tat transport: 17; E coli growth-1: 14*; phage Ecoli inh: 8; AddAB inh: 14*; E coli growth-2: 0.69; AddAB conf: 7; RecBCD counter: 9.7*; bact viab count: 7

How did O=C(C=Cc1ccccc1)c1cc(Br)ccc1O do in these assays?
Tat transport: 1; phage Ecoli inh: 2; E coli growth-2: 0.64

What do the screens show for `CCN1/C(=C/C=C/c2oc3ccc(-c4ccccc4)cc3[n+]2CC)Oc2ccc(-c3ccccc3)cc21`?
Tat transport: -15; E coli growth-1: 12*; phage Ecoli inh: 9; AddAB inh: 12*; E coli growth-2: 0.74; AddAB conf: 8; RecBCD counter: 5.6*; bact viab count: 6

What do the screens show for `O=C(Nc1cccc(NC(=O)c2cccs2)c1)c1ccc([N+](=O)[O-])o1`?
Tat transport: -13; E coli growth-1: 16*; phage Ecoli inh: 11; AddAB inh: 27*; E coli growth-2: 0.41*; AddAB conf: 96*; RecBCD counter: 9.4*; bact viab count: 28*

What do the screens show for `COc1cc(C=NS(=O)(=O)c2ccccc2)cc(OC)c1O`?
E coli growth-2: 0.71

How did Cc1cc2cc(CNS(=O)(=O)N(C)C)ccc2[nH]1 do in these assays?
Tat transport: 2; E coli growth-1: 26*; phage Ecoli inh: 2; AddAB inh: 34*; E coli growth-2: 0.79; AddAB conf: -1; RecBCD counter: -1; bact viab count: -3

How did CC(NC(=O)NC1CCCCC1)C(c1cccs1)N1CCN(C)CC1 (stereo not drawn) do in these assays?
Tat transport: -13; E coli growth-1: 8; phage Ecoli inh: 1; AddAB inh: 85*; E coli growth-2: 0.73; AddAB conf: 1; RecBCD counter: 0; bact viab count: -4

How did CC(Sc1nnc(CNc2cccc3ccccc23)n1-c1ccccc1)C(=O)NN=Cc1ccco1 (stereo not drawn) do in these assays?
E coli growth-2: 0.72

Results for CCn1nnc(NC(=O)c2ccc([N+](=O)[O-])o2)n1 ?
Tat transport: -11; E coli growth-1: 11*; phage Ecoli inh: 7; AddAB inh: 19*; E coli growth-2: 0.56; AddAB conf: 61*; RecBCD counter: 6.5*; bact viab count: 12

Results for CCn1cc(C(=O)OCc2ccccc2)c(=O)c2ccc(C)nc21 ?
Tat transport: 0; E coli growth-1: -1; phage Ecoli inh: -1; AddAB inh: 3; E coli growth-2: 0.61

How did CCN(CC)CCCNC(=O)c1cn(CC)c2cc(N3CCN(C(=O)c4ccco4)CC3)c(F)cc2c1=O do in these assays?
Tat transport: 20; E coli growth-1: 98*; phage Ecoli inh: 1; AddAB inh: 97*; E coli growth-2: 0.065*; AddAB conf: 100*; RecBCD counter: 88*; bact viab count: 101*

What do the screens show for `COc1ccccc1C=NOCc1cc(C(C)=O)ccc1OC`?
E coli growth-2: 0.69

What do the screens show for `Cc1ccc(-c2nc(NN=Cc3ccccc3[N+](=O)[O-])c3ccccc3n2)cc1`?
E coli growth-2: 0.68

How did CCOC(=O)c1[nH]c2ccccc2c1NC(C)=O do in these assays?
Tat transport: -6; E coli growth-1: -3; phage Ecoli inh: 6; AddAB inh: -3; E coli growth-2: 0.73

How did O=C(c1ccccc1)c1c2c(cc3sc4ccccc4[n+]13)-c1cccc3cccc-2c13 do in these assays?
Tat transport: 7; E coli growth-1: 5; phage Ecoli inh: 7; AddAB inh: 16*; E coli growth-2: 0.48*; AddAB conf: 89*; RecBCD counter: 1; bact viab count: 19

How did O=C(O)COc1ccccc1C=NNC(=O)c1cc(-c2ccc(F)cc2)nc2ccccc12 do in these assays?
E coli growth-2: 0.67

What do the screens show for `Cc1cc(/C=N/NC(=O)c2ccccc2F)c(C)n1-c1ccccc1`?
Tat transport: 1; E coli growth-1: -1; phage Ecoli inh: 4; AddAB inh: 131*; AddAB conf: 1; RecBCD counter: 2; bact viab count: 0

Results for COc1ccc(OC)c(C2CC(=O)C(C)C(c3cc(OC)ccc3OC)N2)c1 (stereo not drawn) ?
Tat transport: 4; E coli growth-1: 11*; phage Ecoli inh: 2; AddAB inh: 13*; E coli growth-2: 0.69; AddAB conf: -4; RecBCD counter: -1; bact viab count: 0

Results for COc1ccc(C=NNC(=O)c2cccc(NC(=O)c3ccccc3Cl)c2)cc1OC ?
E coli growth-2: 0.67

What do the screens show for `O=C(COc1ccc([N+](=O)[O-])cc1)NNC(=S)NC(=O)c1ccc(Br)cc1`?
Tat transport: -13; E coli growth-1: 96*; phage Ecoli inh: -4; AddAB inh: 98*; E coli growth-2: 0.59; AddAB conf: -2; RecBCD counter: 0; bact viab count: 3

How did COc1ccc(NC(=O)Cn2cc(C(C)=O)c3ccccc32)cc1 do in these assays?
Tat transport: -1; E coli growth-1: 14*; phage Ecoli inh: 10; AddAB inh: 16*; E coli growth-2: 0.68; AddAB conf: 9; RecBCD counter: 12*; bact viab count: 11
